# Data published in paper PMC4336329 (PLoS ONE, 2015).
# Hit rate of the full screen: of about 310,000 compounds, about 2,200 (0.71%) showed an effect of 50% or more. The effect is printed as a negative number. This excerpt belongs to a sample that is enriched for strong results.
# Target: human ether-à-go-go-related gene (hERG) potassium channel (human, UniProt Q12809)
# Assay: primary screen, population patch clamp on CHO cells stably expressing hERG; higher = less effect of the substance
# Sequence of human ether-à-go-go-related gene (hERG) potassium channel (Q12809 whole entry, looked up): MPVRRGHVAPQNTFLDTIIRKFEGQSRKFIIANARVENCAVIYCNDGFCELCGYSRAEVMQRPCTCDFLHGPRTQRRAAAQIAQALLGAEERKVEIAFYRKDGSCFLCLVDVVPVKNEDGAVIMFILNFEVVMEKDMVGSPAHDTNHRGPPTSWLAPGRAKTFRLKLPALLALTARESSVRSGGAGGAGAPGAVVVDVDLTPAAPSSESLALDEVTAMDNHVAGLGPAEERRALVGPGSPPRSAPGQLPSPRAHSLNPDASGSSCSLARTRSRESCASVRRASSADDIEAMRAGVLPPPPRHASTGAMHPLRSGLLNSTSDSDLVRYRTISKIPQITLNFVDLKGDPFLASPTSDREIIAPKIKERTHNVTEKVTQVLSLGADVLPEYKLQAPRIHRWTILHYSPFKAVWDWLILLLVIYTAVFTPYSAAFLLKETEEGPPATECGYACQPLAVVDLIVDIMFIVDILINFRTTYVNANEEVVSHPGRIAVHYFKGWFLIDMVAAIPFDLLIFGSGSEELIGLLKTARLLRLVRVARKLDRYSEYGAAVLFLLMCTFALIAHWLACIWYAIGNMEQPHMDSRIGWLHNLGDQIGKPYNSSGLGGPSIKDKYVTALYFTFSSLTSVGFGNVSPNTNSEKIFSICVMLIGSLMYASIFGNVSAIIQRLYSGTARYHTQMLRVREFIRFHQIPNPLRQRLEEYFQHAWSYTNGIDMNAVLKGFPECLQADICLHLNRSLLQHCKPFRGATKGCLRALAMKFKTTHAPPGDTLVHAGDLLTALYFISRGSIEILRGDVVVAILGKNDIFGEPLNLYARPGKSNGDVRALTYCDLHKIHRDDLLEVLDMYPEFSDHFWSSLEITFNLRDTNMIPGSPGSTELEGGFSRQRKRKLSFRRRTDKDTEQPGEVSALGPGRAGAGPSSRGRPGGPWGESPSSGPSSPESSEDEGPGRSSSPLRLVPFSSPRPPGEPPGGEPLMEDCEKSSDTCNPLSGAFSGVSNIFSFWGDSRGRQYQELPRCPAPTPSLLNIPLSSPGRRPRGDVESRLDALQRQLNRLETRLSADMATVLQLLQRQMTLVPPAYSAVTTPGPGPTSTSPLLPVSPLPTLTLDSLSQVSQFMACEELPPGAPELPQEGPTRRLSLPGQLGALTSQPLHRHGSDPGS
row,SMILES,"hERG current change (%, negative = inhibition) at 1uM"
1,CC(C)OCP(=O)(c1ccccc1)c1ccccc1,6.74%
2,O=C(CN(C1CCCCC1)S(=O)(=O)c1ccc(Cl)cc1)NCc1cccnc1,-60.6%
3,CC(/C=C/c1ccc(N(C)C)cc1)=N\N=C(/N)SC1CC(=O)N(c2ccc(C(=O)O)cc2)C1=O (stereo not drawn),3.7%
4,COc1ccc(CNCCc2ccc(Cl)cc2)cc1OCc1ccccc1,-52.2%
5,NS(=O)(=O)c1ccc(NCCCn2ccnc2)c([N+](=O)[O-])c1,12%
6,CCc1ccc(NC2=CC(=O)CC(c3ccco3)C2)cc1 (stereo not drawn),12.9%
7,O=C(NCCO)/C(=C/c1cccc([N+](=O)[O-])c1)NC(=O)c1ccco1,9.43%
8,COc1ccc(/C=C(/NC(=O)c2ccc(C)cc2)C(=O)NCc2ccncc2)cc1,-21.3%
9,Cc1cc2[nH]c3c(c[n+](C)c4ccccc34)c2cc1C.[I-],-75.9%
10,Cc1ccc(S(=O)(=O)N2CCOC2CNC(=O)C(=O)NCCCc2ccccc2)cc1 (stereo not drawn),5.36%
11,Cc1cc(C)nc(/N=C(\N)Nc2ccc(-c3ccccc3)cc2)n1,-59.8%
12,COc1ccc(CN2CCN(Cc3cccn3-c3ncccn3)CC2CCO)c(C)c1C (stereo not drawn),-80.4%
13,O=c1c(C=NCCCO)c(-c2ccccc2)[nH]n1-c1nc2ccccc2s1,-2.36%
14,Cc1cccc(NS(=O)(=O)c2ccc(C(=O)NCC(C)(C)N3CCOCC3)cc2)c1C,-6.55%
15,O=C(Nc1cccc(-c2cccc(F)c2)c1)C1CCN(C2CCC2)CC1,-26.1%
16,COc1cccc(C2=NOC(C(=O)N3CCN(C(=O)c4ccco4)CC3)C2)c1 (stereo not drawn),-16.3%
17,COc1cccc(OC)c1OCCCCN1CCC(Cc2ccccc2)CC1.O=C(O)C(=O)O,-78.6%
18,Cc1ccc(S(=O)(=O)N2CCN(CC(=O)N/N=C\c3ccncc3)CC2)cc1,-26.2%
19,COc1cccc(C2CNC3(CCCC(C)C3)c3[nH]c4ccccc4c32)c1OC.Cl (stereo not drawn),8.05%
20,Cc1ccc(NC(=O)CCn2c(=S)oc3ccccc32)cc1,11%

row,SMILES,"hERG current change (%, negative = inhibition) at 1uM"
1,C=CC[N+]1(CC=C)CCOCC1.[Br-],34.2%
2,CCOC(=O)Cn1nc(C)c(NC(=O)COc2ccc(OC)cc2)c1C,4.48%
3,COc1ccccc1C(=O)Nc1nnc(S(=O)(=O)N2CCC(C)CC2)s1,12.4%
4,CCCOC(=O)c1ccc(NC(=O)/C=C/c2cccs2)cc1,7.88%
5,CCc1ccc(CNC(=O)Cn2nc(-c3ccccc3)ccc2=O)cc1,8.46%
6,Cc1ccc2oc(C(=O)Nc3ccc(S(=O)(=O)Nc4onc(C)c4C)cc3)cc(=O)c2c1,15.4%
7,CCOC(=O)C1(CCOc2ccccc2)CCN(Cc2ccc(OCCO)cc2)CC1,-85.1%
8,COc1ccc(S(=O)(=O)N(C)CC(=O)N2CCOCC2)cc1,-2.22%
9,CCOC(=O)C1(CC2CC2)CCN(Cc2cn(C)c3ccccc23)CC1,12.2%
10,O=C(c1ccco1)N1CCN(Cc2nnc(-c3cccc(Cl)c3)o2)CC1,-13.8%
11,CCCN(CC(=O)Nc1cc(C)on1)S(=O)(=O)c1cccc(C(F)(F)F)c1,11.3%
12,CCN(CC)C(=O)CN(c1cccc(OC)c1)S(=O)(=O)c1ccc(C)cc1,13.2%
13,COCCNC(=O)c1cccc(OC2CCN(Cc3ccc(C(C)C)cc3)CC2)c1,-11.3%
14,COc1ccccc1OCC(O)Cn1c(=N)n(CCN2CCCCC2)c2ccccc21.Cl (stereo not drawn),-27.9%
15,COc1ccc(C(=O)C2CCCN(Cc3c[nH]c4ccccc34)C2)c(OC)c1 (stereo not drawn),-58.8%
16,COc1ccc(OCC(=O)NNC(=O)C(=O)Nc2cc(OC)ccc2OC)cc1,13.5%
17,Cc1cc(Nc2cccc([N+](=O)[O-])c2)c2cccc(C)c2n1.Cl,-73.5%
18,COc1ccc(Cl)cc1C(=O)N1CCC2(CC1)CC(=O)c1ccccc1O2,-71.7%
19,CCN(CC)CCNC(C(=O)Nc1cc(C(F)(F)F)ccc1Cl)c1ccccc1 (stereo not drawn),-85.3%
20,COc1ccc(N2C(=O)CC(N3CCN(C4CCc5ccccc5C4)CC3)C2=O)cc1 (stereo not drawn),-37.7%

row,SMILES,"hERG current change (%, negative = inhibition) at 1uM"
1,Cc1ccc(C(=O)NC2CC3CCCC(C2)N3Cc2ccccc2)cc1 (stereo not drawn),-6.55%
2,Cc1ccc(C)c(NC(=S)NNC(=O)c2csc(C(C)C)c2)c1,0.742%
3,COc1ccc(CC2(CO)CCN(Cc3cnn(-c4ccccc4OC)c3)CC2)cc1,-48.4%
4,O=C(COc1ccc(Br)cc1Cl)NC1CCN(Cc2ccccc2)CC1,-16.4%
5,Fc1cccc(Cc2noc(CN3CCC(c4ccncc4)CC3)n2)c1,-1.98%
6,CN1CCN(C(=O)c2cnn(-c3ccccc3)c2NC(=O)c2ccc(Br)cc2)CC1,-88.5%
7,CC[n+]1c(/C=C/N(C)c2ccccc2)oc2ccccc21.O=S(=O)([O-])CCO,12%
8,Cc1ccc2nc3c(cc(C(=O)NC4CCCC4)c(=N)n3CCCn3ccnc3)c(=O)n2c1,-2.46%
9,CCOCc1c(C(=O)NC2CCCCCC2)oc2ccccc12,-1.11%
10,Cc1ccc(S(=O)(=O)N2CCCC2C(=O)NCc2ccco2)cc1 (stereo not drawn),8.74%
11,CCC(CC)c1nnc(NC(=O)C23CC4CC(CC(NC(C)=O)(C4)C2)C3)s1,0.699%
12,COc1ccccc1CN1CCCC(C(=O)c2ccccc2SC)C1 (stereo not drawn),-27.3%
13,O=C1c2ccccc2-c2nc3ncnn3c(-c3ccccc3Cl)c21,5.18%
14,Cc1ccc(C(=O)N/C(=C\c2ccc(C(C)C)cc2)C(=O)NCCCN2CCOCC2)cc1,-61.4%
15,Cc1ccc(S(=O)(=O)NCC(c2cccnc2)N2CCN(Cc3ccccc3)CC2)cc1 (stereo not drawn),-39.6%
16,COc1ccccc1Nc1nc(N)nc(CN2CCC(C)CC2)n1,-37.3%
17,CCOC(=O)C(CC)Sc1ccc2nnc(CCNS(=O)(=O)c3ccccc3)n2n1 (stereo not drawn),3.33%
18,CCN(CC)CCCN=Cc1c(-c2ccccc2)[nH]n(-c2nc3ccccc3s2)c1=O,-81.7%
19,CCOc1ccccc1NC(=O)C(OC(=O)c1ccccc1O)c1ccccc1 (stereo not drawn),-2.03%
20,C/C(=N\N1C(=O)CSC1=S)c1ccc(Br)cc1,1.48%
